In all, about 5,500 compounds went through this assay and about 2,000 (36%) were called active. Not shown: some 18% with an inconclusive outcome. Rule as the data show it: active = normalized growth mostly below about 0.91 (no sharp cut-off); inconclusive = no clear call, values can overlap the other calls; inactive = mostly above about 0.92. Some of the results follow.
Assay: chemical genetic growth profiling, strain panel (AID 1159580);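 also: tested at 20 µM; growth read once vehicle control cultures reached saturation at 30 °C; 1 = growth at the plate median or of vehicle wells; lower values mean less growth of the strain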
Settings: growth OD

Measured: normalized growth

COc1cc(O)c2c(=O)cc(-c3ccc(OC)c(-c4c(O)cc(O)c5c(=O)cc(-c6ccc(O)cc6)oc45)c3)oc2c1
inactive: S. cerevisiae deletion strains, locus YAL021C, strain ccr4, active compounds read low 0.991 | S. cerevisiae deletion strains, locus YAL026C, strain drs2, active compounds read low 0.982 | S. cerevisiae deletion strains, locus YAL030W, strain snc1, active compounds read low 1.01 | S. cerevisiae deletion strains, locus YBL061C, strain skt5, active compounds read low 0.996 | S. cerevisiae deletion strains, locus YBR009C, strain hhf1, active compounds read low 0.988 | S. cerevisiae deletion strains, locus YBR023C, strain chs3, active compounds read low 0.993 | S. cerevisiae deletion strains, locus YBR171W, strain sec66, active compounds read low 1.03 | S. cerevisiae deletion strains, locus YBR229C, strain ROT2, active compounds read low 0.948 | S. cerevisiae deletion strains, locus YBR231C, strain swc5, active compounds read low 0.972 | S. cerevisiae deletion strains, locus YBR279W, strain paf1, active compounds read low 1 | S. cerevisiae deletion strains, locus YCL011C, strain gbp2, active compounds read low 1.02 | S. cerevisiae deletion strains, locus YCL016C, strain dcc1, active compounds read low 1 | S. cerevisiae deletion strains, locus YCL029C, strain bik1, active compounds read low 0.992 | S. cerevisiae deletion strains, locus YCL061C, strain MRC1, active compounds read low 1 | S. cerevisiae deletion strains, locus YCL069W, strain vba3, active compounds read low 1.02 | S. cerevisiae deletion strains, locus YCR088W, strain abp1, active compounds read low 1.03 | S. cerevisiae deletion strains, locus YDL005C, strain med2, active compounds read low 1.03 | S. cerevisiae deletion strains, locus YDL035C, strain GPR1, active compounds read low 0.951 | S. cerevisiae deletion strains, locus YDL040C, strain nat1, active compounds read low 1.01 | S. cerevisiae deletion strains, locus YDL074C, strain BRE1, active compounds read low 1.01 | S. cerevisiae deletion strains, locus YDL101C, strain DUN1, active compounds read low 0.959 | S. cerevisiae deletion strains, locus YDL134C, strain PPH21, active compounds read low 0.917 | S. cerevisiae deletion strains, locus YDL185W, strain tfp1, active compounds read low 0.968 | S. cerevisiae deletion strains, locus YDL192W, strain arf1, active compounds read low 1 | S. cerevisiae deletion strains, locus YDR001C, strain nth1, active compounds read low 1.02 | S. cerevisiae deletion strains, locus YDR069C, strain doa4, active compounds read low 0.914 | S. cerevisiae deletion strains, locus YDR101C, strain arx1, active compounds read low 0.997 | S. cerevisiae deletion strains, locus YDR137W, strain rgp1, active compounds read low 1.05 | S. cerevisiae deletion strains, locus YDR150W, strain NUM1, active compounds read low 0.953 | S. cerevisiae deletion strains, locus YDR159W, strain sac3, active compounds read low 1.02 | S. cerevisiae deletion strains, locus YDR162C, strain NBP2, active compounds read low 0.915 | S. cerevisiae deletion strains, locus YDR195W, strain ref2 0.986 | S. cerevisiae deletion strains, locus YDR297W, strain sur2, active compounds read low 0.996 | S. cerevisiae deletion strains, locus YDR318W, strain mcm21, active compounds read low 0.987 | S. cerevisiae deletion strains, locus YDR334W, strain swr1, active compounds read low 1 | S. cerevisiae deletion strains, locus YDR335W, strain msn5, active compounds read low 1.03 | S. cerevisiae deletion strains, locus YDR388W, active compounds read low 0.986 | S. cerevisiae deletion strains, locus YDR392W, strain spt3, active compounds read low 0.91 | S. cerevisiae deletion strains, locus YDR502C, strain sam2, active compounds read low 0.978 | S. cerevisiae deletion strains, locus YEL003W, strain gim4, active compounds read low 1 | S. cerevisiae deletion strains, locus YEL037C, strain rad23, active compounds read low 1.01 | S. cerevisiae deletion strains, locus YEL061C, strain CIN8 (second series), active compounds read low 1.02 | S. cerevisiae deletion strains, locus YEL061C, strain CIN8, active compounds read low 0.934 | S. cerevisiae deletion strains, locus YER015W, strain faa2, active compounds read low 1 | S. cerevisiae deletion strains, locus YER016W, strain bim1, active compounds read low 1.01 | S. cerevisiae deletion strains, locus YER110C, active compounds read low 0.983 | S. cerevisiae deletion strains, locus YER111C, strain swi4, active compounds read low 1.01 | S. cerevisiae deletion strains, locus YER155C, strain BEM2 (second series), active compounds read low 0.962 | S. cerevisiae deletion strains, locus YER155C, strain BEM2, active compounds read low 1.03 | S. cerevisiae deletion strains, locus YER167W, strain BCK2, active compounds read low 0.957 | S. cerevisiae deletion strains, locus YFR010W, strain ubp6, active compounds read low 0.965 | S. cerevisiae deletion strains, locus YGL078C, strain dbp3, active compounds read low 0.987 | S. cerevisiae deletion strains, locus YGL167C, strain pmr1, active compounds read low 1.01 | S. cerevisiae deletion strains, locus YGL173C, strain kem1, active compounds read low 0.975 | S. cerevisiae deletion strains, locus YGL227W, strain vid30, active compounds read low 1.03 | S. cerevisiae deletion strains, locus YGL240W, strain doc1, active compounds read low 1.05 | S. cerevisiae deletion strains, locus YGL253W, strain hxk2, active compounds read low 1.03 | S. cerevisiae deletion strains, locus YGR078C, strain PAC10, active compounds read low 0.913 | S. cerevisiae deletion strains, locus YGR135W, strain pre9, active compounds read low 0.971 | S. cerevisiae deletion strains, locus YGR229C, strain SMI1, active compounds read low 0.92 | S. cerevisiae deletion strains, locus YGR252W, strain gcn5, active compounds read low 1.09 | S. cerevisiae deletion strains, locus YHR013C, strain ard1, active compounds read low 1 | S. cerevisiae deletion strains, locus YHR027C, strain rpn1, active compounds read low 1.01 | S. cerevisiae deletion strains, locus YHR030C, strain SLT2, active compounds read low 0.966 | S. cerevisiae deletion strains, locus YHR079C, strain IRE1 (second series), active compounds read low 0.994 | S. cerevisiae deletion strains, locus YHR094C, strain hxt1, active compounds read low 0.99 | S. cerevisiae deletion strains, locus YHR129C, strain ARP1, active compounds read low 0.931 | S. cerevisiae deletion strains, locus YHR142W, strain chs7, active compounds read low 1.05 | S. cerevisiae deletion strains, locus YHR200W, strain rpn10, active compounds read low 0.988 | S. cerevisiae deletion strains, locus YIL066C, strain RNR3, active compounds read low 0.88 | S. cerevisiae deletion strains, locus YIL073C, strain SPO22, active compounds read low 0.947 | S. cerevisiae deletion strains, locus YIL125W, strain kgd1, active compounds read low 0.99 | S. cerevisiae deletion strains, locus YIR030C, strain dcg1, active compounds read low 1.02 | S. cerevisiae deletion strains, locus YJL092W, strain hpr5, active compounds read low 1.02 | S. cerevisiae deletion strains, locus YJL095W, strain BCK1 (second series), active compounds read low 1.01 | S. cerevisiae deletion strains, locus YJL095W, strain BCK1, active compounds read low 0.939 | S. cerevisiae deletion strains, locus YJL115W, strain asf1, active compounds read low 1.02 | S. cerevisiae deletion strains, locus YJL129C, strain trk1, active compounds read low 1.06 | S. cerevisiae deletion strains, locus YJL134W, strain LCB3, active compounds read low 0.984 | S. cerevisiae deletion strains, locus YJL154C, strain vps35, active compounds read low 1.03 | S. cerevisiae deletion strains, locus YJL164C, strain tpk1, active compounds read low 0.98 | S. cerevisiae deletion strains, locus YJL166W, strain qcr8, active compounds read low 1.01 | S. cerevisiae deletion strains, locus YJL168C, strain set2, active compounds read low 0.992 | S. cerevisiae deletion strains, locus YJL187C, strain SWE1 (second series), active compounds read low 0.891 | S. cerevisiae deletion strains, locus YJL187C, strain SWE1, active compounds read low 0.997 | S. cerevisiae deletion strains, locus YJR043C, strain POL32, active compounds read low 0.935 | S. cerevisiae deletion strains, locus YJR075W, strain HOC1, active compounds read low 0.973 | S. cerevisiae deletion strains, locus YKL009W, strain mrt4, active compounds read low 1.02 | S. cerevisiae deletion strains, locus YKL068W, active compounds read low 0.98 | S. cerevisiae deletion strains, locus YKL085W, strain MDH1 (second series), active compounds read low 1 | S. cerevisiae deletion strains, locus YKL085W, strain MDH1, active compounds read low 1 | S. cerevisiae deletion strains, locus YKL160W, strain elf1, active compounds read low 0.991 | S. cerevisiae deletion strains, locus YKR001C, strain vps1, active compounds read low 0.962 | S. cerevisiae deletion strains, locus YKR026C, strain gcn3, active compounds read low 1.01 | S. cerevisiae deletion strains, locus YKR091W, strain srl3, active compounds read low 1.01 | S. cerevisiae deletion strains, locus YLL001W, strain dnm1, active compounds read low 1.02 | S. cerevisiae deletion strains, locus YLL026W, active compounds read low 1.01 | S. cerevisiae deletion strains, locus YLL041C, strain sdh2, active compounds read low 1.02 | S. cerevisiae deletion strains, locus YLR027C, strain aat2, active compounds read low 1.01 | S. cerevisiae deletion strains, locus YLR039C, strain RIC1, active compounds read low 0.95 | S. cerevisiae deletion strains, locus YLR058C, strain SHM2, active compounds read low 0.913 | S. cerevisiae deletion strains, locus YLR102C, strain apc9, active compounds read low 0.99 | S. cerevisiae deletion strains, locus YLR221C, strain rsa3, active compounds read low 1 | S. cerevisiae deletion strains, locus YLR258W, strain gsy2, active compounds read low 1.01 | S. cerevisiae deletion strains, locus YLR262C, strain YPT6 (second series), active compounds read low 1.04 | S. cerevisiae deletion strains, locus YLR262C, strain YPT6, active compounds read low 1.04 | S. cerevisiae deletion strains, locus YLR268W, strain sec22, active compounds read low 0.963 | S. cerevisiae deletion strains, locus YLR320W, strain mms22, active compounds read low 0.996 | S. cerevisiae deletion strains, locus YLR330W, strain CHS5, active compounds read low 0.975 | S. cerevisiae deletion strains, locus YLR342W, strain FKS1 (second series), active compounds read low 0.981 | S. cerevisiae deletion strains, locus YLR342W, strain FKS1, active compounds read low 0.996 | S. cerevisiae deletion strains, locus YLR357W, strain rsc2, active compounds read low 0.985 | S. cerevisiae deletion strains, locus YLR370C, strain arc18, active compounds read low 1.01 | S. cerevisiae deletion strains, locus YLR371W, strain rom2, active compounds read low 0.996 | S. cerevisiae deletion strains, locus YLR384C, strain iki3, active compounds read low 1.04 | S. cerevisiae deletion strains, locus YLR418C, strain cdc73, active compounds read low 0.975 | S. cerevisiae deletion strains, locus YML016C, strain PPZ1, active compounds read low 0.957 | S. cerevisiae deletion strains, locus YML032C, strain rad52, active compounds read low 0.998 | S. cerevisiae deletion strains, locus YML120C, strain ndi1, active compounds read low 1.03 | S. cerevisiae deletion strains, locus YML124C, strain tub3, active compounds read low 1 | S. cerevisiae deletion strains, locus YMR058W, strain fet3, active compounds read low 0.969 | S. cerevisiae deletion strains, locus YMR078C, strain ctf18, active compounds read low 0.997 | S. cerevisiae deletion strains, locus YMR125W, strain sto1, active compounds read low 1.01 | S. cerevisiae deletion strains, locus YMR129W, active compounds read low 1.02 | S. cerevisiae deletion strains, locus YMR205C, strain PFK2, active compounds read low 1.01 | S. cerevisiae deletion strains, locus YMR223W, strain ubp8, active compounds read low 0.971 | S. cerevisiae deletion strains, locus YMR231W, strain pep5, active compounds read low 1.01 | S. cerevisiae deletion strains, locus YMR307W, strain GAS1, active compounds read low 1.17 | S. cerevisiae deletion strains, locus YNL067W, strain RPL9B, active compounds read low 0.951 | S. cerevisiae deletion strains, locus YNL071W, strain lat1, active compounds read low 1.02 | S. cerevisiae deletion strains, locus YNL153C, strain GIM3, active compounds read low 0.912 | S. cerevisiae deletion strains, locus YNL209W, strain ssb2, active compounds read low 0.994 | S. cerevisiae deletion strains, locus YNL233W, strain BNI4, active compounds read low 0.973 | S. cerevisiae deletion strains, locus YNL248C, strain rpa49, active compounds read low 1.02 | S. cerevisiae deletion strains, locus YNL250W, strain rad50, active compounds read low 0.97 | S. cerevisiae deletion strains, locus YNL271C, strain bni1, active compounds read low 0.986 | S. cerevisiae deletion strains, locus YNL298W, strain CLA4, active compounds read low 0.975 | S. cerevisiae deletion strains, locus YNL307C, strain MCK1, active compounds read low 0.965 | S. cerevisiae deletion strains, locus YNL322C, strain KRE1 (second series), active compounds read low 1.03 | S. cerevisiae deletion strains, locus YNR049C, strain mso1, active compounds read low 1.02 | S. cerevisiae deletion strains, locus YNR052C, strain pop2, active compounds read low 0.993 | S. cerevisiae deletion strains, locus YOL012C, strain htz1 0.606 | S. cerevisiae deletion strains, locus YOL147C, strain pex11, active compounds read low 0.99 | S. cerevisiae deletion strains, locus YOR001W, strain rrp6, active compounds read low 0.987 | S. cerevisiae deletion strains, locus YOR061W, strain CKA2, active compounds read low 0.917 | S. cerevisiae deletion strains, locus YOR069W, strain VPS5, active compounds read low 0.98 | S. cerevisiae deletion strains, locus YOR070C, strain gyp1, active compounds read low 1.02 | S. cerevisiae deletion strains, locus YOR080W, strain dia2, active compounds read low 1 | S. cerevisiae deletion strains, locus YOR083W, strain WHI5, active compounds read low 0.996 | S. cerevisiae deletion strains, locus YOR106W, strain vam3, active compounds read low 0.983 | S. cerevisiae deletion strains, locus YOR136W, strain idh2, active compounds read low 0.993 | S. cerevisiae deletion strains, locus YOR144C, strain elg1, active compounds read low 1.01 | S. cerevisiae deletion strains, locus YOR184W, strain ser1, active compounds read low 0.958 | S. cerevisiae deletion strains, locus YOR265W, strain rbl2, active compounds read low 0.999 | S. cerevisiae deletion strains, locus YOR270C, strain vph1, active compounds read low 1.02 | S. cerevisiae deletion strains, locus YOR290C, strain snf2, active compounds read low 0.982 | S. cerevisiae deletion strains, locus YOR316C, strain cot1, active compounds read low 0.989 | S. cerevisiae deletion strains, locus YPL051W, strain arl3, active compounds read low 0.968 | S. cerevisiae deletion strains, locus YPL078C, strain atp4, active compounds read low 1.03 | S. cerevisiae deletion strains, locus YPL106C, strain sse1, active compounds read low 1 | S. cerevisiae deletion strains, locus YPL240C, strain hsp82, active compounds read low 1.01 | S. cerevisiae deletion strains, locus YPR119W, strain clb2, active compounds read low 1.01 | S. cerevisiae deletion strains, locus YPR141C, strain kar3, active compounds read low 0.98 | S. cerevisiae deletion strains, locus YPR163C, strain tif3, active compounds read low 0.997 | S. cerevisiae deletion strains, locus YPR167C, strain met16, active compounds read low 0.99 | S. cerevisiae deletion strains, strain wtn01, active compounds read low 0.969 | S. cerevisiae strains, strain wild type, active compounds read low 0.904
active: S. cerevisiae deletion strains, locus YBR021W, strain FUR4, active compounds read low 1.18 [resistant] | S. cerevisiae deletion strains, locus YGL248W, strain PDE1, active compounds read low 0.877

From PubChem BioAssay AID1159580 (chemical genetic matrix, 2015)
